The structures appear in SMILES notation. Hit rate of the full screen: of about 69,000 compounds, about 8,600 (12%) showed an effect of 50% or more. This excerpt belongs to a sample that is enriched for strong results.

For the test, the system named is Plasmodium berghei. The test can be described thus: Screen against P. berghei liver stage (PbLuc), transformed with Luciferase, at 10uM. The note with it: tested at 10 uM. The test is classed as functional, HepG2.
With `CN(Cc1ccc(C2CC(=O)Nc3cc4[nH]ncc4cc32)o1)S(C)(=O)=O` (centres undefined), the INHIBITION is given as 70.2%.
The figure for `Fc1ccc(CN2CCC3(CC2)CCN(c2ncccn2)CC3)cc1` is 56.7%.
As to `Cc1ccc(CN2CCCC3(COCCN(Cc4c[nH]nn4)C3)C2)s1` (centres undefined), the INHIBITION is 65.6%.
Under `CC(=O)N1CCC2(CC1)C(=O)N(c1ccc(C)nc1)CCN2CC(C)C` stands 60%.
Under `Cc1nc2c(c(NCc3cc4ccccc4s3)n1)CCNCC2` stands 46.1%; under `CC(C)CN1C(=O)C[C@@H]2[C@@H]1CCN2Cc1cccc(C#N)c1`, 63.7%; under `O=C(NCc1cc[nH]n1)N1CCC(Oc2ccccc2Cl)CC1`, 50.2%.
As to `CCCn1c(SCC(N)=O)nnc1-c1csc2c1CCCC2`, the INHIBITION is 19.8%.
Under `CC1=C(C(N)=O)C(c2cn(C)nc2C)N2C(=O)CSC2=N1` (centres undefined) stands -20.5%.
The figure for `CC(=O)N(C)Cc1nn(C)c2c1CN(Cc1ccsc1)C2` is -37.9%; for `O=C(c1cn(-c2ccc(F)cc2)nn1)N1CCCC(n2cccn2)C1` (centres undefined) it is -73.2%.
The figure for `Cc1noc(C(C)SCc2ccccn2)n1` (centres undefined) is 14.3%; for `O=C(C[C@@H]1COC[C@H]2CN(Cc3cccnc3)C[C@@H]12)N1CCOCC1` it is 19.5%.
Consider `O=C(c1cnco1)N1CCCC(Cc2cccc3ncccc23)C1` (centres undefined), for which the INHIBITION was determined as 51.2%.
Turning to `CC(C)(C)OC(=O)N1CCCc2ccc(NCc3ncc[nH]3)cc21`, the INHIBITION turned out to be 51.8%.
In the case of `CC(=O)c1sc(Nc2ccc(Cl)cn2)nc1C`, the INHIBITION is given as -9.27%.
Under `CCOCC(=O)NCC1(NC(C)c2ccccc2)CCOCC1` (centres undefined) stands 42%.
On to `CCC(C)c1ccc(NC(=O)C2CCN(C(=O)N(C)C)CC2)cc1` (centres undefined), for which the INHIBITION was determined as 76.9%.
Under `CCn1cc(-c2n[nH]c(=O)n2-c2ccc(OC)c(OC)c2)c(C)n1` stands 41.4%.
The figure for `O=C(c1cc(C2CC2)on1)N1C[C@H]2CC[C@](O)(c3ccc(F)cc3)[C@H]2C1` is 1.75%; for `CC(C#N)CSc1ccccc1NCC(=O)Nc1ccc(F)cc1` (centres undefined) it is 11.1%; for `CN(C)C(=O)CC1CC2(CCN(c3ncccn3)CC2)c2ccccc21` (centres undefined) it is 38.5%.
The figure for `Cn1cc(Br)c(=O)c(NS(=O)(=O)c2ccc3c(c2)CCC3)c1` is 28.3%; for `Cc1nc(N2CCCC2)nc2c1CCN(Cc1ccco1)CC2` it is 15.1%.
For `CC(=O)N1CCN(Cc2ccc(F)cc2)CC2(CC(=O)N(C)C2)C1` (centres undefined), the INHIBITION is reported as -6.05%.
As for `CCc1nccn1CCC(=O)N1CCN(c2ccccc2C)CC1C` (centres undefined), the INHIBITION came out at 66.7%.
Under `c1ccc(-c2nnc3n2CCN(c2nc(C4CC4)ns2)C3)cc1` stands -57.3%.
As to `O=C(O)c1c[nH]c2cc(NS(=O)(=O)c3cc(F)ccc3Cl)ccc12`, the INHIBITION came out at -31.8%.
Regarding `CN(C)c1ccc(C(=O)NCCCc2ccccn2)cn1`, the INHIBITION is on record as 62.8%.
The figure for `CCc1nc2n(n1)CC(NCC(=O)Nc1cc(C)nn1C)CC2` (centres undefined) is 5.03%; for `COCCCNC1CCCN(c2ccc(C)nn2)C1` (centres undefined) it is -28.7%; for `CC(C)Cc1noc(C2CCCCN2C(=O)CCc2cnn(C)c2)n1` (centres undefined) it is 32.2%.
In the case of `O=C(COC1CCCC1)NS(=O)(=O)c1ccc2c(c1)OCCCO2`, the INHIBITION is reported as 8.64%.
Regarding `O=C1CCN(C(=O)NCCc2c[nH]c3ccc(Cl)cc23)CCN1`, the INHIBITION amounted to 1.56%.
Under `Cn1cc(CN2CCn3cc(CNC(=O)C4CCC4)nc3C2)cn1` stands 14.4%; under `Cc1nc(-n2nc(C3CC3)cc2NC(=O)C(C)C)[nH]c(=O)c1C`, 93.2%; under `Cc1cccc(CNC(Cc2ccsc2)c2nccs2)n1` (centres undefined), -24.4%.
On to `Cn1cnc2c1CCN(CC(=O)NC1CCCCNC1=O)C2` (centres undefined), for which the INHIBITION was determined as -7.72%.
Under `COc1ccc(NC(=O)CSC(F)(F)F)cn1` stands 66.7%; under `Cn1nc(C2CN(S(C)(=O)=O)C2)c2nccnc21`, 35.2%; under `CCC1CN(CC(=O)NCc2ccco2)CCO1` (centres undefined), 36.6%.
As to `CC(NC(=O)NCCc1nc(C(F)(F)F)cs1)C(=O)N(C)C` (centres undefined), the INHIBITION stood at -15.5%.
`CNC(=O)CNCc1c[nH]nc1-c1cc2ccccc2o1`: the INHIBITION is listed as 1.51%.
The figure for `CC(C)NC(=O)[C@H]1C[C@@H]2[C@@H](C1)OCCN2Cc1ccsc1` is 16.9%; for `O=c1c2cc3c(cc2nnn1Cc1ccccc1)OCCO3` it is 15.1%.
The figure for `CCNC(=O)CNC(=O)c1nc(C2CC2)n(-c2ccccc2Cl)n1` is -37.6%; for `CC(=O)N[C@@H]1CN(C(=O)CC2CCOCC2)C[C@H]1O` it is -5.8%.
Under `CC(=O)N1CC[C@@H]2O[C@@H](COCC(=O)N3CCCC3)CC[C@@H]21` stands 52%; under `CNC(=O)CN1CCO[C@H]2CN(CC3CCOCC3)C[C@H]21`, 13.7%; under `Cc1nn(C)c(C)c1C(=O)NCc1cc(N(C)C)nc2ccccc12`, -21.1%.
On to `Cc1csc(CCNC(=O)NC(C)Cn2cccn2)n1` (centres undefined), for which the INHIBITION was found to be -7.31%.
Under `COc1ccc(NC(=O)C(C)n2cncn2)cn1` (centres undefined) stands -33.9%; under `CC1(C)CNC(=O)c2nc(-c3ccccc3)[nH]c2C1`, 18.8%.
The figure for `c1csc(CCNC2CCc3ncnn3C2)c1` (centres undefined) is 68.8%.

Values taken from ChEMBL document CHEMBL4513216, “Probing the Open Global Health Chemical Diversity Library for Multistage-Active Starting Points for Next-Generation Antimalarials” (ACS Infect Dis, 2020).
